Measurements as given in PubChem BioAssay.
Calls of active or inactive are those of the source.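 The calls were made as follows, unless noted: active = visual image review flags a hit and inhibition of aggregation exceeds 20%; inconclusive = visual hit but inhibition at or below 20%; inactive = no hit on visual image review.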

Tests used:
[1] = inhibitors of TNFa-induced NFkB p65 translocation, primary screen, imaging, HUVEC, MLSMR starter and 10KST1 sets (AID 438;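 active = inhibition above 20% together with a positive visual image hit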;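 also: compound added about 3h40 before a 20 min TNFalpha stimulation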;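 as to inhibition: signal is the nuclear over cytoplasmic p65 intensity ratio per well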); conditions: HUVEC TNFa-induced p65 nuclear translocation; cell count: measured here: nuclei count (cytotoxicity indicator), at 2.08 µM; inhibition: at 2 µM, stronger effect = higher value, 0% TNFa-plus-vehicle, 100% no-TNFa wells
[2] = inhibitors of mutant huntingtin aggregation, primary screen, imaging, exon1htt(103Q)mCFP cells, high-content imaging (AID 483); conditions: exon1htt(103Q)mCFP cell line, aggregate imaging, at 2 µM; inhibition of aggregation: stronger effect = higher value; nuclei count: measured here: cell count, toxicity;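 also: compound exposure lasted 3 days before fixation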;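 as to nuclei count: percent of the per-plate median nuclei count of sample wells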
[3] = inhibitors of E-selectin induction by TNFa, primary screen, imaging, HUVEC, immunofluorescence, MLSMR starter and 10KST1 sets (AID 487;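 active = visually confirmed hit in the image check and inhibition above 20%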;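 as to inhibition: signal is fraction of cell area covered by stained E-selectin grains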;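 as to nuclei count: 100% = median nuclei count of all wells on the same plate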); conditions: HUVEC TNFalpha-induced E-selectin immunofluorescence imaging, at 2 µM; inhibition: stronger effect = higher value; nuclei count: measured here: cell number, toxicity
[4] = molecular target: Voltage-gated potassium channel subunit beta-2 (Rattus norvegicus) (UniProt P62483); experiment: KvBeta enzyme negative modulators, primary screen, biochemical, NADPH fluorescence (AID 622;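 active = fluorescence slope higher than the sample average by over 3 SD, cut at about -0.22 in these data, passing the limit was not always enough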;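 also: slope of raw intensity against log time taken from 70 to 1610 s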); conditions: recombinant KvBeta, 4-cyanobenzaldehyde reduction, at 10 µM, stronger effect = higher value
[5] = molecular target: Voltage-gated potassium channel subunit beta-2 (Rattus norvegicus) (UniProt P62483); experiment: KvBeta positive modulators, primary screen, biochemical, NADPH fluorescence (AID 623;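 active = NADPH fluorescence slope more negative than the mean of all samples by about 3 SD, 99.7% confidence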;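 also: fluorescence intensity change per second fitted from 20 to 320 s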); conditions: Recombinant KvBeta, NADPH fluorescence decrease slope, 10 min; at 10 µM; stronger effect = lower value
[6] = molecular target: Alpha-2C adrenergic receptor (Homo sapiens) (UniProt P18825); experiment: modulators of alpha2C/GIRK thallium flux, primary screen, cell-based, HEK293 alpha2C/GIRK1/2 (AID 624;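 active = fluorescence slope after compound addition differing from the mean of all screened samples at 99.7% confidence, in either direction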;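 also: slope of fluorescence ratio to pre-addition baseline per second over 15 to 24 s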); conditions: thallium flux BTC fluorescence, at 10 µM, actives lie on both sides
[7] = inhibitors of Sendai virus-induced IRF3 signaling, primary screen, TLR/RLR signaling modifier project, cell-based, Sendai virus stimulus, luciferase, 10K MLSCN set (AID 602276;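 active = inhibition at or above 50% at 10 µM; inactive = inhibition below 50%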;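 also: firefly luciferase from ISG56 promoter only with Renilla not read in this screen; 0% = Sendai virus plus DMSO and 100% = medium plus DMSO without virus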); conditions: HEK293 RL24 IRF3 luciferase reporter, at 10 µM, stronger effect = higher value
[8] = inhibitors of poly I:C-induced TLR3 signaling, primary screen, cell-based, poly I:C stimulus, luciferase, 10K MLSCN set (AID 602277;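 active = inhibition of the reporter signal at or above 50%; inactive = inhibition below 50%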); conditions: HEK293-TLR3 RL24 IRF3 luciferase reporter, at 10 µM, stronger effect = higher value

Chain of Alpha-2C adrenergic receptor (Homo sapiens) (P18825 whole entry, looked up): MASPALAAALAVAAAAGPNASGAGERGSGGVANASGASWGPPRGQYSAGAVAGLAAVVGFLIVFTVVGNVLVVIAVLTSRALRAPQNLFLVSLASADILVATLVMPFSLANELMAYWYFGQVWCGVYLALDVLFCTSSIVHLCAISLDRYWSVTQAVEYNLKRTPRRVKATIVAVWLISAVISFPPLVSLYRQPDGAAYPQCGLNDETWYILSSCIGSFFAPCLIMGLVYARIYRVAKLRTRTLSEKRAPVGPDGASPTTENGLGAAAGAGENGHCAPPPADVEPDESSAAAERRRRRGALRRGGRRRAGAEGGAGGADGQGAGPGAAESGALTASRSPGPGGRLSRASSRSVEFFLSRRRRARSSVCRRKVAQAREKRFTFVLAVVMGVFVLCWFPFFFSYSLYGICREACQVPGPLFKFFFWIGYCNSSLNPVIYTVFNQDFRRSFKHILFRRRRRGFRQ
Chain of Voltage-gated potassium channel subunit beta-2 (Rattus norvegicus) (P62483 whole entry, looked up): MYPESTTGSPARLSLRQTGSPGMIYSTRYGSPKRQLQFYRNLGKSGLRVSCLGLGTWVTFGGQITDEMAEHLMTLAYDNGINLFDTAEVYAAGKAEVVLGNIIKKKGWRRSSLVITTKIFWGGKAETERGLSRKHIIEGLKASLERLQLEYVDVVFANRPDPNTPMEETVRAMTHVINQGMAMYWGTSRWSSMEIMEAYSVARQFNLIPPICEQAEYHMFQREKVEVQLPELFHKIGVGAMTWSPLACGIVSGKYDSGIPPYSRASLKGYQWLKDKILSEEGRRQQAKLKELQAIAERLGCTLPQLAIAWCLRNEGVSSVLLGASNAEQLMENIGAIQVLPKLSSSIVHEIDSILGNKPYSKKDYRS

SMILES | cell count [1] | inhibition [1] | inhibition of aggregation [2] | nuclei count [2] | inhibition [3] | nuclei count [3] | fluorescence slope [4] | NADPH fluorescence slope [5] | slope [6] | inhibition [7] | inhibition [8]
COc1ccc(Cl)cc1NC(=O)CCN1CCN(c2ccccc2C)CC1 | 285 | 21.9% (inactive) | -3.9% (inactive) | 101% | -35.4% (inactive) | 112% | -0.308 (inactive) | -6.5e-05 (inactive) | 0.00554 (inactive) | 10% (inactive) | 5.86% (inactive)
O=C(NCC(c1cccnc1)N1CCOCC1)c1cccs1 (stereo unspecified) | 357 | 9.8% (inactive) | -3.5% (inactive) | 97.5% | -81% (inactive) | 123% | -0.414 (inactive) | -1.2e-05 (inactive) | 0.00412 (inactive) | 5.49% (inactive) | 10.9% (inactive)
O=C(OCc1cc2ccccc2[nH]c1=O)c1ccco1 | 234 | 5.6% (inactive) | 1.7% (inactive) | 87.3% | 40.8% (inactive) | 96.9% | -0.476 (inactive) | -6e-05 (inactive) | 0.0037 (inactive) | 4.98% (inactive) | 31.1% (inactive)
CCCNC(=O)c1ccccc1NC(=O)CN(c1ccccc1OCC)S(C)(=O)=O | 654 | -8.2% (inactive) | -11% (inactive) | 105% | -142% (inactive) | 102% | -0.465 (inactive) | -5.5e-06 (inactive) | 0.00349 (inactive) | -1.76% (inactive) | 20.9% (inactive)
COC(=O)c1c(O)ccc(Oc2ccccc2)c1C(=O)OC | 667 | -5.3% (inactive) | 28.9% (inactive) | 71.8% | -17.9% (inactive) | 107% | -0.257 (inactive) | -2.9e-06 (inactive) | 0.0066 (inactive) | 15.3% (inactive) | 21.8% (inactive)
O=C1c2ccccc2C(Nc2ccc(-c3nc4ccccc4[nH]3)cc2)N1Cc1ccco1 (stereo unspecified) | 701 | -6.8% (inactive) | -10.2% (inactive) | 87.9% | -26.7% (inactive) | 108% | -0.589 (inactive) | -2e-06 (inactive) | 0.00641 (inactive) | -24% (inactive) | -47.4% (inactive)
